CCHF vOTU inh – CCHFV vOTU protease inhibitors, primary screen, biochemical, Pep-AMC substrate, fluorescence; inhibition, % at 11.5 µM; hit rate 0.55% among 370,000; AID 651958, 2012; in the data active = inhibition above about 30%
Y pestis TopoI – Yersinia pestis topoisomerase I inhibitors, primary screen, biochemical, cleavage product accumulation, plate reader, single point; DNA topoisomerase I (Yersinia pestis CO92); Y. pestis Topo-I cleavage product accumulation; activity, % at 10 µM; hit rate 0.064% among 360,000; in the data active = activity above about 50%, passing the limit was not always enough
Mtb BioA inh – M. tuberculosis BioA enzyme inhibitors, primary screen, biochemical, plate reader, single point, HTS; purified M. tuberculosis BioA enzyme; AID 602481, 2012; inhibition, % at 9.99 µM; hit rate 0.096% among 360,000; in the data active = inhibition above about 40%
RecA splice inh – Mtb RecA intein splicing inhibitors, primary screen, biochemical, fluorescence, HTS; Protein RecA (Mycobacterium tuberculosis (strain ATCC 25618 / H37Rv)), P9WHJ3; cell-free RecA intein splicing; inhibition, % (concentration not given with the values); hit rate 0.75% among 290,000; in the data active = inhibition above about 30%
Target sequence (P9WHJ3 whole entry, looked up, canonical isoform): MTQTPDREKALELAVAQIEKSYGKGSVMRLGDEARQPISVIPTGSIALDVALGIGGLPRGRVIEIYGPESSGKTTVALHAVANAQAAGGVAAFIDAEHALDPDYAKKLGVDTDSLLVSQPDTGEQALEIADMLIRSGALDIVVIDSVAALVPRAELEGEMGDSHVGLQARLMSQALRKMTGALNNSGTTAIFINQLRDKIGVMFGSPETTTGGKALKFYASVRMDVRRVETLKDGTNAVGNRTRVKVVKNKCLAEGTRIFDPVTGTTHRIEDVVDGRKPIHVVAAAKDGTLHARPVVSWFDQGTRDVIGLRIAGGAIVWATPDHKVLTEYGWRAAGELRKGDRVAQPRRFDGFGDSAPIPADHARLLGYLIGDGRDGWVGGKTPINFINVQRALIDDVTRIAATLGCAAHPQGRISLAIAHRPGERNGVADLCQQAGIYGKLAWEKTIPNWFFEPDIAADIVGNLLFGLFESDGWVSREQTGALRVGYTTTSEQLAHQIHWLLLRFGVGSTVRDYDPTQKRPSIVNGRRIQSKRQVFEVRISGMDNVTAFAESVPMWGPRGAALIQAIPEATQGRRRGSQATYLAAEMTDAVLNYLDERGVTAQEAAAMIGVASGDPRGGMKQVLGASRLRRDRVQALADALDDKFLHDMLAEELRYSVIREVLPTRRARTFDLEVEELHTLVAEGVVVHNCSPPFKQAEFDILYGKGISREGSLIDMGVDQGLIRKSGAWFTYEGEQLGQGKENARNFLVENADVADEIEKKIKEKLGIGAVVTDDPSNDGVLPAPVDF
Mtb betalactam – beta-lactam sensitization of Mtb H37Rv, H37Rv. inhibition, % at 25 µM. M. tuberculosis H37Rv growth with meropenem, percent inhibition. AID 434955, 2010. hit rate 0.27% among 330,000; call rule not given here;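 note: growth measured after seven days incubation then overnight dye step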
BJeLR viability – MLPCN primary cell-based screen for lethality selective to Ras in HRASV12 cells; hit rate 0.17% among 300,000; AID 1554, 2009; inhibition, % (no concentration beside the values); BJeLR (HRASV12) viability, CellTiter-Glo ATP luminescence, 48 h; in the data active = inhibition above about 50%
Hits are given with their value; 0 = inactive; - = no result given; + = active, no number. Compounds with a hit are over-represented: about 1.1% of the library has one in this group of screens.

SMILES	CCHF vOTU inh	Y pestis TopoI	Mtb BioA inh	RecA splice inh	Mtb betalactam	BJeLR viability
COc1cccc(/C=N/Nc2ncnc3scc(-c4ccccc4)c23)c1O	0	67	-	0	0	70
Cc1cccc(OCC(=O)Nc2cc(Cl)ccc2-n2cncn2)c1C	0	0	0	0	0	0
CC[n+]1c(/C=C/N(C)c2ccccc2)n(-c2ccccc2)c2ccc(-c3nc4ccccc4s3)cc21	-	0	0	0	0	91.3
CS(=O)(=O)c1ccc(C(=O)Nc2ccc(N3CCOCC3)cc2)c(Cl)c1	0	0	0	0	0	0
O=C1/C(=C/c2ccccc2F)SC(=S)N1CC(=O)N1CCCCC1c1cccnc1 (stereo unspecified)	0	0	0	32	0	0
CCC1(CC)NC(=O)N(CC(=O)OC(C)C(=O)Nc2ccc(Cl)cn2)C1=O (stereo unspecified)	0	0	-	0	0	0
O=C(O)C1C2C=CC(C2)C1C(=O)Nc1ccc2c(c1)OCCO2 (stereo unspecified)	-	0	0	0	0	0
CC(=O)C1=C(O)C(=O)N(c2ccc(O)cc2)C1c1cccc([N+](=O)[O-])c1 (stereo unspecified)	0	0	0	0	0	0
CC(=O)NC[C@H]1[C@H](c2ccc(C3=CCCC3)cc2)[C@@H](CO)N1Cc1cccnc1	-	-	0	-	-	-
CCOC(=O)C1Nc2ccccc2C2C(O)C(O)CC12 (stereo unspecified)	61.1	0	0	0	0	0
CN(C)CCCNC(=O)C[C@@H]1CC[C@@H](NC(=O)Cc2cccnc2)[C@H](CO)O1	-	-	0	-	-	-
Cc1c(C(=O)O)c(=O)n(-c2ccccc2)n1-c1ccccc1	0	0	-	0	0	0
O=[N+]([O-])/C=C/c1c(OCc2ccccc2)ccc2ccccc12	-	0	0	0	0	81
C[C@@H]1CN([C@H](C)CO)S(=O)(=O)c2ccc(C#CC3CC3)cc2O[C@@H]1CN(C)C(=O)C1CC1	-	-	0	-	-	-
Cc1ccc(C(=O)C(C)OC(=O)C2CCN(c3ccc(C(F)(F)F)cn3)CC2)cc1 (stereo unspecified)	0	55	-	-	-	-
CC(Oc1ccc(F)cc1)C(=O)Nc1ccccc1N1CCCCC1 (stereo unspecified)	0	65	0	0	0	0
COc1ccccc1C(=O)Nc1ccc2c(c1)OC[C@H](C)N(C(C)=O)C[C@H](C)[C@H](OC)CN(C)C2=O	-	-	0	-	-	-
CCOC(=O)c1c(NC(=O)Cn2nnc3ccccc32)sc2c1CCC(C)C2 (stereo unspecified)	0	0	0	0	0	0
CCCCCCCCN1C(=O)[C@H](CC(=O)NCCCCc2ccccc2)C[C@@]2(C(=O)OCC)CCCC=C12	0	-	-	-	-	-
CS/C(=C\[N+](=O)[O-])Nc1ccc(Cl)cc1	0	0	0	42	0	0
CN1CCc2nc(SCC(=O)Nc3ccc(F)cc3)c(C#N)cc2C1	-	-	-	32.8	0	0
O=C(Nc1ccc(F)cc1)c1nn(-c2ccccc2)c(=O)cc1Cl	0	0	-	30.6	-	0
Cc1noc(C)c1CSCC(=O)Oc1ccc(N(C)S(=O)(=O)c2ccc(Cl)cc2)cc1	0	0	-	40	0	0
COC(=O)/C=C/c1ccccc1S(=O)(=O)N(Cc1ccccc1)Cc1ccco1	0	57	0	0	0	0
COc1cccc(/C=N/Nc2ncnc(Cl)c2N)c1O	0	0	-	0	0	56
SMILES	CCHF vOTU inh	Y pestis TopoI	Mtb BioA inh	RecA splice inh	Mtb betalactam	BJeLR viability
CC1C(=O)C(C)C(c2cc(Cl)ccc2O)NC1c1cc(Cl)ccc1O (stereo unspecified)	0	0	0	50	0	0
CCCCOCCCNC(=O)C[C@H]1C[C@@]2(C(=O)OC)C(=C[C@H](C(C)C)O[C@@H]2C2CC2)N(Cc2ccco2)C1=O	0	-	-	-	-	-
CC(C)(C)c1cc(C(=O)CCN2CCOCC2)cc(C(C)(C)C)c1O	0	0	0	30	0	0
COc1cccc(/C=N/Nc2nccnc2Cl)c1O	0	0	-	-	-	0
CN1C(=O)c2cc(NS(=O)(=O)c3cccc(F)c3)ccc2OC[C@@H]2O[C@@H](CC(=O)N3CCc4ccccc4C3)CC[C@H]21	-	-	0	-	-	-
CCN(c1ccccc1)S(=O)(=O)c1ccc(NC(=O)c2nc(S(C)(=O)=O)ncc2Cl)cc1	-	0	0	0	0	0
COc1ccc(/C=C(/C#N)C(=O)Nc2ccc(O)cc2)cc1C(=O)O	0	0	-	45	0	0
Cc1ccc(NC2=C/C(=N/S(=O)(=O)c3cccs3)c3ccccc3C2=O)cc1C	0	0	0	0	0	0
Cc1noc(C)c1S(=O)(=O)Nc1ccc2c(c1)C(=O)N([C@@H](C)CO)C[C@H](C)[C@@H](CN(C)Cc1ccc3c(c1)OCO3)OCCCC[C@@H](C)O2	-	-	0	-	-	-
COC(=O)C[C@](O)(CCCC(C)(C)O)C(=O)O[C@@H]1C(OC)=C[C@]23CCCN2CCc2cc4c(cc2[C@H]13)OCO4	-	-	-	0	0	92
C[C@@H]1C=CC(=O)O[C@@H]1c1ccc(Cl)cc1	0	-	-	0	0	77
Cc1nnc(Sc2cc(NCCO)c([N+](=O)[O-])c3nonc23)s1	0	0	-	93	-	0
COc1ccc(OC)c2c1C(=O)C(Cl)=C(Cl)C2=O	0	0	0	0	0	91
CC1=[N+](C)c2c(ccc3cccnc23)C1(C)C	31	0	-	-	-	-
CCC(=O)N[C@H]1CC[C@H](CC(=O)NCc2ccccc2OC)O[C@@H]1CO	-	-	0	-	-	-
C[C@H](CO)N1C[C@H](C)[C@@H](CN(C)S(=O)(=O)c2ccc(C#N)cc2)OCc2ccccc2-c2ccccc2C1=O	-	-	0	-	-	-
O=C(COc1c(Cl)cccc1Cl)Nc1ccccc1N1CCCC1	0	53.6	0	0	0	0
CN1C(=O)CC(N2CCC(C(N)=O)(N3CCCCC3)CC2)C1=O (stereo unspecified)	0	0	0	0	0	0
O=C(N/N=C/c1ccc(OCc2ccccc2)cc1)c1ccncc1	0	0	0	0	0	0
CCc1ccc(NC(=O)/C(C#N)=C\c2ccc(OC)c(C(=O)O)c2)cc1	0	0	-	0	0	0
Cc1nc(NCc2cccnc2)c2c3c(sc2n1)CCCC3	0	0	0	0	0	0
C[C@H]1CN([C@@H](C)CO)C(=O)Cc2cc(NC(=O)CCC(F)(F)F)ccc2O[C@H]1CN(C)CC1CCCCC1	-	-	0	-	-	-

Assay outcomes deposited in PubChem by several laboratories.
